Source: the supplement of paper PMC10849652
The full data set covers some 8,800 targets. This sample favours those with a hit. About 0.5% of all pairs of compound and target were hits.

Key:
Experiment in all cases: log2 fold change, soluble protein after heating vs DMSO (PISA); higher = thermal stabilisation; K562 lysate, 10 uM; active = over 0.2 and 3.5 SD of the protein, either way, in both replicates (recomputed)
[1] = compound: Cc1cn(-c2cc(NC(=O)c3ccc(C)c(Nc4nccc(-c5cccnc5)n4)c3)cc(C(F)(F)F)c2)cn1 [nilotinib]
Method in brief: (§1)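 Following dounce homogenisation of K562 pellets in PBS pH 7.4 with 1 mM MgCl2, crude extract at 1 mg/mL protein was incubated for 30 min with 10 μM compound. Aliquots were then heated for 3 min over 48°C-58°C and pooled, NP-40 was added to 0.5% at 4°C, and soluble protein was recovered as the supernatant at 21,000xg for 90 min. Channel-sum-equalised TMTpro 16plex LC-MS/MS quantified this protein. Each value, from duplicates, is a log-two fold change in thermal stability relative to solvent controls.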

[2] = compound: Cc1nc(Nc2n[nH]c3c2CN(C(=O)N[C@H](CN(C)C)c2ccccc2)C3(C)C)c2sccc2n1
Method in brief: as §1

[3] = compound: Cc1nc(Nc2ncc(C(=O)Nc3c(C)cccc3Cl)s2)cc(N2CCN(CCO)CC2)n1 [dasatinib]
Method in brief: as §1

[4] = compound: Cc1ncc(-c2ccnc(Nc3ccc(S(C)(=O)=O)cc3)n2)n1C(C)C
Method in brief: as §1

[5] = compound: Cn1cc(-c2ccc3c(c2)CCN3C(=O)Cc2cccc(C(F)(F)F)c2)c2c(N)ncnc21
Method in brief: as §1

[6] = compound: Cn1cc(CNCC2CCN(c3ncc(C(=O)NO)cn3)CC2)c2ccccc21 [quisinostat]
Method in brief: as §1

[7] = compound: Cn1cncc1[C@@](N)(c1ccc(Cl)cc1)c1ccc2c(c1)c(-c1cccc(Cl)c1)cc(=O)n2C [tipifarnib]
Method in brief: as §1

[8] = compound: NC(=O)Nc1cc(-c2cccc(F)c2)sc1C(=O)N[C@H]1CCCNC1
Method in brief: as §1

[9] = compound: NC(=O)c1cnc(N[C@@H]2CCCC[C@@H]2N)nc1Nc1cccc(-n2nccn2)c1
Method in brief: as §1

[10] = compound: NC1(c2ccc(-c3nc4ccn5c(=O)[nH]nc5c4cc3-c3ccccc3)cc2)CCC1
Method in brief: as §1

Measured: log2 fold change

CNOT2 (UniProt Q9NZN8)
inactive: [1] 0.013 | [2] -0.011 | [3] -0.024 | [4] 0.009 | [5] -0.018 | [6] -0.026 | [7] -0.074 | [8] 0.024 | [9] 0.02 | [10] -0.001

CKAP2 (UniProt Q8WWK9)
Sequence of UniProt Q8WWK9 (Q8WWK9 whole entry, looked up): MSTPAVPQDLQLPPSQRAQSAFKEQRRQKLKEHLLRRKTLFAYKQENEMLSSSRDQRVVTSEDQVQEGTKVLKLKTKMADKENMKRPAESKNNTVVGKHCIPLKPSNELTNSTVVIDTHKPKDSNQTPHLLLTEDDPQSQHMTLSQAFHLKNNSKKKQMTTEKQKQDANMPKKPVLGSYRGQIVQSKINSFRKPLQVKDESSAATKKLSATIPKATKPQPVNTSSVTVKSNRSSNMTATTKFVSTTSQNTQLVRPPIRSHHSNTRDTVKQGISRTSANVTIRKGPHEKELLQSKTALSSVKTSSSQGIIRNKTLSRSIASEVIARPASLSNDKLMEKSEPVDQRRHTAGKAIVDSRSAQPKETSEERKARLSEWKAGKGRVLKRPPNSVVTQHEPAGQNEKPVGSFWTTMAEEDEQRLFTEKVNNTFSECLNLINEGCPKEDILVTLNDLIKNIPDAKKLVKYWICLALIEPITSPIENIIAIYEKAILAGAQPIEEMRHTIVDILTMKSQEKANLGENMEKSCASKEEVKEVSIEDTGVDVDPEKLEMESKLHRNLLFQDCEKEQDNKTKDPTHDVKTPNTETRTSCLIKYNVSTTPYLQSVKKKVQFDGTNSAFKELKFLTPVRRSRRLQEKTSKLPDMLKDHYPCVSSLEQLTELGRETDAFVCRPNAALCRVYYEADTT
inactive: [1] 0.075 | [2] 0.07 | [3] 0.004 | [4] 0.036 | [5] -0.014 | [6] -0.098 | [7] -0.053 | [8] -0.015 | [9] -0.049 | [10] -0.023

DENND4A isoform 2 (UniProt Q7Z401)
inactive: [1] -0.02 | [2] -0.002 | [3] -0.008 | [4] 0.023 | [5] 0.008 | [6] -0.083 | [7] -0.017 | [8] 0.058 | [9] 0.042 | [10] 0.008

COMT (UniProt P21964)
Sequence of UniProt P21964 (P21964 whole entry, looked up): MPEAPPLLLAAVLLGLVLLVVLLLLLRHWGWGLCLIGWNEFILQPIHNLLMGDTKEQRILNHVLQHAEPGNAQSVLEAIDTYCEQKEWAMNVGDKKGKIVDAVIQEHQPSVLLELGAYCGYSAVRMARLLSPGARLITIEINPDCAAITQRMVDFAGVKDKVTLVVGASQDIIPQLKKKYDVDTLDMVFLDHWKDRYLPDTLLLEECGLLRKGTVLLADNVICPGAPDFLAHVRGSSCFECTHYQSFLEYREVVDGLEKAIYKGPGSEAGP
inactive: [1] -0.007 | [2] -0.029 | [3] -0.02 | [4] -0.018 | [5] 0.02 | [6] -0.08 | [7] 0.013 | [8] 0.028 | [9] 0.005 | [10] 0.009

DNAH10 (UniProt Q8IVF4)
inactive: [1] 0.017 | [2] 0.014 | [3] -0.026 | [4] -0.024 | [5] -0.026 | [6] -0.251 | [7] 0.025 | [8] 0.012 | [9] -0.017 | [10] -0.072

DARS (UniProt P14868)
inactive: [1] 0.01 | [2] -0.004 | [3] -0.032 | [4] -0.015 | [5] 0.063 | [6] -0.007 | [7] 0.01 | [8] 0.044 | [9] -0.008 | [10] 0.002

CIC (UniProt I3L2J0)
inactive: [1] 0.045 | [2] 0.024 | [3] 0 | [4] 0.001 | [5] 0.006 | [6] 0.027 | [7] -0.087 | [8] -0.053 | [9] -0.073 | [10] 0.014

DCP2 (UniProt Q8IU60)
inactive: [1] -0.065 | [2] -0.051 | [3] 0.009 | [4] 0.032 | [5] -0.018 | [6] -0.094 | [7] -0.012 | [8] 0.014 | [9] 0.03 | [10] 0.024

CLP1 (UniProt Q92989)
inactive: [1] -0.029 | [2] 0.039 | [3] -0.037 | [4] -0.039 | [5] 0.119 | [6] -0.065 | [7] -0.011 | [8] 0.029 | [9] -0.027 | [10] 0.026

DPH5 isoform 5 (UniProt Q9H2P9)
Sequence of UniProt Q9H2P9 (Q9H2P9 whole entry, looked up): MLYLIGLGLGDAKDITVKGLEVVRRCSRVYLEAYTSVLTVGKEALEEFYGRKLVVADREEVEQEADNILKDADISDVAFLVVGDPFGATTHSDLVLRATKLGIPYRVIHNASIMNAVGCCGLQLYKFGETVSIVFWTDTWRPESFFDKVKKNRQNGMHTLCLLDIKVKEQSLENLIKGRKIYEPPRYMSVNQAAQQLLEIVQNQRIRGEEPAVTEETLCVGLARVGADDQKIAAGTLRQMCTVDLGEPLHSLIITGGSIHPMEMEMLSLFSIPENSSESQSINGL
active: [3] 0.418 | [10] 0.377
inactive: [1] -0.01 | [2] 0.289 | [4] 0.009 | [5] 0.062 | [6] 0.003 | [7] 0.017 | [8] -0.048 | [9] -0.025

CNOT6L (UniProt Q96LI5)
inactive: [1] -0.026 | [2] 0.016 | [3] -0.053 | [4] 0.001 | [5] 0.01 | [6] -0.054 | [7] -0.047 | [8] 0.055 | [9] -0.024 | [10] 0.003

DDA1 (UniProt Q9BW61)
inactive: [1] 0.003 | [2] 0.008 | [3] -0.011 | [4] -0.056 | [5] 0.006 | [6] -0.006 | [7] -0.008 | [8] -0.023 | [9] -0.027 | [10] 0.023

DOCK10 (UniProt Q96BY6)
inactive: [1] -0.046 | [2] -0.008 | [3] -0.086 | [4] -0.081 | [5] 0.025 | [7] -0.129 | [8] -0.011 | [9] 0.029 | [10] -0.086
active: [6] -0.636

CIAO2A (UniProt Q9H5X1)
Sequence of UniProt Q9H5X1 (Q9H5X1 whole entry, looked up): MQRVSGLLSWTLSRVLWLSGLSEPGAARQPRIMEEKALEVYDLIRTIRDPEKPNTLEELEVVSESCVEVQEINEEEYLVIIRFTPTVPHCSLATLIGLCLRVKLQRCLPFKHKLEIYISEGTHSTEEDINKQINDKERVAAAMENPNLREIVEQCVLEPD
inactive: [1] -0.018 | [2] 0.033 | [3] -0.037 | [4] -0.074 | [5] 0.011 | [6] 0.011 | [7] -0.067 | [8] -0.004 | [9] -0.027 | [10] -0.038

DNM2 (UniProt P50570)
inactive: [1] 0 | [2] -0.015 | [3] -0.045 | [4] -0.016 | [5] 0.028 | [6] 0.016 | [7] 0.011 | [8] 0.034 | [9] 0.037 | [10] 0.009

CLASP2 isoform 3 (UniProt O75122)
inactive: [1] 0.013 | [2] -0.004 | [3] -0.024 | [4] 0.02 | [5] 0.021 | [6] -0.042 | [7] -0.063 | [8] -0.07 | [9] -0.007 | [10] 0.032

DCUN1D4 isoform 3 (UniProt Q92564)
inactive: [1] 0.023 | [2] -0.007 | [3] -0.062 | [4] -0.009 | [5] -0.046 | [6] 0.066 | [7] 0.017 | [8] -0.019 | [9] -0.036 | [10] -0.043

DCTN1 (UniProt Q14203)
Sequence of UniProt Q14203 (Q14203 whole entry, looked up): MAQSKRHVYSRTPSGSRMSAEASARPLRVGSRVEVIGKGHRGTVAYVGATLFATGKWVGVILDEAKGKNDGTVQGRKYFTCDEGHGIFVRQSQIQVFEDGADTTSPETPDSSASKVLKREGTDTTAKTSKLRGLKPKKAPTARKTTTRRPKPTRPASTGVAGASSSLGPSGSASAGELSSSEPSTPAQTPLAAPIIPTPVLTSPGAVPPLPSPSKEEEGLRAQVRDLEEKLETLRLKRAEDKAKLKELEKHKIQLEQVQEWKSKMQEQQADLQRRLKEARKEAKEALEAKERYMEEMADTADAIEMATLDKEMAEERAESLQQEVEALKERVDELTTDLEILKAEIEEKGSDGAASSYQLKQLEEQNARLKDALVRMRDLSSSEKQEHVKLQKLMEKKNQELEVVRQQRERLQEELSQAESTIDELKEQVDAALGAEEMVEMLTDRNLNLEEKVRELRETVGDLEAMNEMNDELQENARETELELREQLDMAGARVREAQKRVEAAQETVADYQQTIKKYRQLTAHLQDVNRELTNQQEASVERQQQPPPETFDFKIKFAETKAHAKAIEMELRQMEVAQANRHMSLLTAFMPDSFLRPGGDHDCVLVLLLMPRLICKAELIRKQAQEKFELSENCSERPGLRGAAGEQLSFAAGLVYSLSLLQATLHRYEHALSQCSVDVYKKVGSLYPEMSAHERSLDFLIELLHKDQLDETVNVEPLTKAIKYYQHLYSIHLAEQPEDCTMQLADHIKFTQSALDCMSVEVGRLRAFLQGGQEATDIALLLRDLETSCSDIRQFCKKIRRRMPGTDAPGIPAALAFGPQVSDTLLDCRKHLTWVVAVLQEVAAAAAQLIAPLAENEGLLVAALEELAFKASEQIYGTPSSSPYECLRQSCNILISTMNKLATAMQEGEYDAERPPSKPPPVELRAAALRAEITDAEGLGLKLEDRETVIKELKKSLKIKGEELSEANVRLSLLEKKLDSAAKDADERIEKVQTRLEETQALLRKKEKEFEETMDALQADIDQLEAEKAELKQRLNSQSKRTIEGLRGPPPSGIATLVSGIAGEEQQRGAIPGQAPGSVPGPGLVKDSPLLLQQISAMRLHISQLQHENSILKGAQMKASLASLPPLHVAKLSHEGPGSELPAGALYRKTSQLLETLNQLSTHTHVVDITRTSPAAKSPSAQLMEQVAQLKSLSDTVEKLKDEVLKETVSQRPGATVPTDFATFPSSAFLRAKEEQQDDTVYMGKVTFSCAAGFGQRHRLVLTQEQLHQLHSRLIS
inactive: [1] 0.008 | [2] -0.005 | [3] -0.025 | [4] 0.012 | [5] 0.017 | [6] 0.001 | [7] -0.001 | [8] 0.011 | [9] 0.009 | [10] -0.007

DOCK7 (UniProt Q96N67)
inactive: [1] 0.005 | [2] -0.002 | [3] 0.01 | [4] -0.03 | [5] 0.029 | [6] -0.039 | [7] -0.01 | [8] 0.048 | [9] 0.036 | [10] -0.062

COG5 isoform 2 (UniProt Q9UP83)
inactive: [1] -0.023 | [2] 0.057 | [3] -0.153 | [4] -0.003 | [5] 0.037 | [6] -0.031 | [7] -0.019 | [8] 0.043 | [9] -0.081 | [10] -0.12

CLIC2 (UniProt O15247)
inactive: [1] 0.029 | [2] -0.032 | [3] -0.017 | [4] 0.004 | [5] -0.022 | [6] -0.019 | [7] -0.024 | [8] 0.023 | [9] 0.004 | [10] -0.005

CMIP (UniProt Q8IY22)
Sequence of UniProt Q8IY22 (Q8IY22 whole entry, looked up): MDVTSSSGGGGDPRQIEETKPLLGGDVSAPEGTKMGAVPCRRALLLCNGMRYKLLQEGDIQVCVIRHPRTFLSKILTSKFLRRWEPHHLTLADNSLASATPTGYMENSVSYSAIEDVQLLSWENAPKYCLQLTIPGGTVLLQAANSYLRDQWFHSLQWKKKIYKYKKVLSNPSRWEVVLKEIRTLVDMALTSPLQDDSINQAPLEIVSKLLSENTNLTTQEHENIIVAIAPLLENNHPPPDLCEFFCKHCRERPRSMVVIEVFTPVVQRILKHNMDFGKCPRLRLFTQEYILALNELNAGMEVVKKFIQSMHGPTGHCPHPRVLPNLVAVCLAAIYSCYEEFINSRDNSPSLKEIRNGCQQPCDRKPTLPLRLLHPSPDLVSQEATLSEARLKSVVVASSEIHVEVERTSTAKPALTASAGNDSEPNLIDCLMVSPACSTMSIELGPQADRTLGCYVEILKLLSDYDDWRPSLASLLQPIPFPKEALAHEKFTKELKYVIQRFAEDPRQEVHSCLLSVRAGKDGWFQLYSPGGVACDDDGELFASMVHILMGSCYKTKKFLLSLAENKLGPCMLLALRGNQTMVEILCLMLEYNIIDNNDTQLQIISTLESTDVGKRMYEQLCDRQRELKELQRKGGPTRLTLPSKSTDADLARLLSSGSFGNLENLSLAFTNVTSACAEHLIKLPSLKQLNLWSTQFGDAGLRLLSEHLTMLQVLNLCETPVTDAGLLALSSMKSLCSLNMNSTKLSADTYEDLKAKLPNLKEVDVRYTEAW
inactive: [1] -0.034 | [2] 0.023 | [3] -0.063 | [4] 0.016 | [5] 0.008 | [6] -0.052 | [7] -0.045 | [8] 0.075 | [9] -0.008 | [10] -0.036

DLD (UniProt P09622)
inactive: [1] 0.02 | [2] 0.001 | [3] 0.003 | [4] 0.011 | [5] -0.022 | [6] -0.014 | [7] 0.003 | [8] -0.015 | [9] -0.009 | [10] 0.005

DNAJC3 (UniProt Q13217)
inactive: [1] 0.029 | [2] -0.019 | [3] 0.074 | [4] 0.008 | [5] 0.023 | [6] 0.11 | [7] -0.085 | [8] -0.055 | [9] 0.012 | [10] 0.005

DNM2 isoform 4 (UniProt P50570)
inactive: [1] 0.078 | [2] -0.018 | [3] -0.095 | [4] -0.03 | [5] 0.162 | [6] 0.025 | [7] -0.12 | [8] 0.088 | [9] 0.044 | [10] -0.181

CNOT4 isoform 6 (UniProt O95628)
inactive: [1] -0.004 | [2] 0.053 | [3] 0.034 | [4] 0.057 | [5] 0.013 | [6] 0.107 | [7] -0.018 | [8] 0.041 | [9] -0.022 | [10] 0.008

DLG3 isoform 2 (UniProt Q92796)
Sequence of UniProt Q92796 (Q92796 whole entry, looked up): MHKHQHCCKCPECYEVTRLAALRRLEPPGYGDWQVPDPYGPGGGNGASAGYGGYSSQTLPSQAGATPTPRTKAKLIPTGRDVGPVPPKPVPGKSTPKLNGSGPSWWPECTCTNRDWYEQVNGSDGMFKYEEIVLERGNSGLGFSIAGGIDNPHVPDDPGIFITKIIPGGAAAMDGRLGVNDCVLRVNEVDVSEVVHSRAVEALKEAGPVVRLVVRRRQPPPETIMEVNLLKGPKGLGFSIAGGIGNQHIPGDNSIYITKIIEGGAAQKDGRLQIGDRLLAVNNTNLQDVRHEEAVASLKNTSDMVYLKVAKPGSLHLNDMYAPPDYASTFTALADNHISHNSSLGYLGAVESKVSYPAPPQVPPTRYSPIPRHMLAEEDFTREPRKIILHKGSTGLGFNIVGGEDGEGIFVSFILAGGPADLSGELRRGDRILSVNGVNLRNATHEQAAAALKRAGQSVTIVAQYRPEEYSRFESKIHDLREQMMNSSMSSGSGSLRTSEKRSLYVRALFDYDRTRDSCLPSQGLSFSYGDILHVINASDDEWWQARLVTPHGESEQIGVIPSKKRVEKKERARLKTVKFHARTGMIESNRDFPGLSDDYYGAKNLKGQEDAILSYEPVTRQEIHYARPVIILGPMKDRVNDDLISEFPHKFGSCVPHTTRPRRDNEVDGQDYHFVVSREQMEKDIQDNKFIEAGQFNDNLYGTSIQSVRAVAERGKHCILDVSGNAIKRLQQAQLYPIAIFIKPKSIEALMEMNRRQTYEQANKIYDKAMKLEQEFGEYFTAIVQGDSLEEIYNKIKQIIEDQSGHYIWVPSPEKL
inactive: [1] -0.036 | [2] 0.027 | [3] -0.062 | [4] 0.146 | [5] -0.004 | [6] -0.007 | [7] 0.085 | [8] -0.03 | [9] -0.031 | [10] -0.049

DDX54 isoform 2 (UniProt Q8TDD1)
inactive: [1] 0.047 | [2] -0.035 | [3] 0.002 | [4] 0.019 | [5] 0.089 | [6] 0.042 | [7] -0.023 | [8] 0.021 | [9] 0.001 | [10] 0.011

CHUK (UniProt O15111)
inactive: [1] -0.029 | [2] 0.015 | [3] -0.091 | [4] 0.035 | [5] 0.059 | [6] -0.131 | [7] -0.015 | [8] 0.078 | [9] -0.006 | [10] -0.116

COQ8A (UniProt Q8NI60)
Sequence of UniProt Q8NI60 (Q8NI60 whole entry, looked up): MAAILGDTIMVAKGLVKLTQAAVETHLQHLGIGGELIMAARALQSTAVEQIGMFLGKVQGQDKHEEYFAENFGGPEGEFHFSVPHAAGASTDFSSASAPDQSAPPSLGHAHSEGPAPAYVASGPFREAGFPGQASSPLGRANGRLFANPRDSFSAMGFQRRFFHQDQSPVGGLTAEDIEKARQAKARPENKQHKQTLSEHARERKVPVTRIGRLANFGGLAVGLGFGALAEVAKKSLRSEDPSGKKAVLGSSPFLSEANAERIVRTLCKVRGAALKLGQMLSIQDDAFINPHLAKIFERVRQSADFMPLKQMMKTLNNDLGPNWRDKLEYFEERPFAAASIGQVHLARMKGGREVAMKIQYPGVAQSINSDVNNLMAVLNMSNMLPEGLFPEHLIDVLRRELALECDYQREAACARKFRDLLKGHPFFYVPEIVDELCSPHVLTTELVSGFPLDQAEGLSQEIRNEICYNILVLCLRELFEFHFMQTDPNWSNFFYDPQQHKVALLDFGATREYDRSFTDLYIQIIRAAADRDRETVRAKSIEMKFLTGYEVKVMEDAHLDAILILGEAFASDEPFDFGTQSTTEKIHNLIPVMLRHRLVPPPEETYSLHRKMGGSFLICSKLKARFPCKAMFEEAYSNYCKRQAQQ
inactive: [1] 0.091 | [2] -0.013 | [3] 0.394 | [4] -0.211 | [5] -0.05 | [6] 0.082 | [7] 0.032 | [8] 0.051 | [9] 0.348 | [10] 0.004
